Laboratory results reported in PubChem BioAssay (EPA / NIEHS).
The source made the active and inactive calls. How the source made its calls: active means hit-call score of the fitted dose curve at least 0.9, where 1 is the maximum; inactive means score below 0.9.

Assay: CCTE_Padilla_ZF_Score.Spine: CCTE's 144 Hour Post-fertilization zebrafish Assay Score for Spine Malformation, Padilla Lab (AID 2284407)
In short: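 Wild-type zebrafish embryos, one per well in Hanks' solution, dosed at 6–8 hpf in sealed plates at 26C, 14:10 h light:dark; rinsed at 5 dpf. Two blinded assessors scored spinal defects by stereomicroscopy at 6 dpf; fitted versus DMSO.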

**Q.** Which outcome does the source give for `C=C(C)C(=O)OCCC(F)(F)C(F)(F)C(F)(F)C(F)(F)C(F)(F)C(F)(F)C(F)(F)C(F)(F)F` here?
**A.** Its outcome is “inactive”.

**Q.** Which outcome does the source give for `O=C(O)C(F)(F)C(F)(F)C(F)(F)C(F)(F)C(F)(F)C(F)(F)C(F)(F)C(F)F` here?
**A.** The outcome was “inactive”.

**Q.** With `OCC(F)(OC(F)(F)C(F)(OC(F)(F)C(F)(F)C(F)(F)F)C(F)(F)F)C(F)(F)F` (stereo not drawn) as the compound, how does the outcome read?
**A.** Its outcome is “inactive”.

**Q.** With `C=C(F)C(=O)OC(C(F)(F)F)C(F)(F)F` as the compound, how does the outcome read?
**A.** Its outcome is “inactive”.

**Q.** For `O=S(=O)(O)C(F)(F)C(F)(F)OC(F)(F)C(F)(F)F`, which outcome is on record?
**A.** Its outcome is “inactive”.

**Q.** For `O=C(O)C(F)(F)OC(F)(F)C(F)(F)OC(F)(F)C(F)(F)C(F)(F)C(F)(F)F`, which outcome is on record?
**A.** The outcome was “inactive”.

Assay: CCTE_Padilla_ZF_Score.Swim_bladder: CCTE's 144 Hour Post-fertilization zebrafish Assay Score for Swim Bladder Malformation, Padilla Lab (AID 2284408)
In short: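 Wild-type zebrafish embryos, one per well in 10% Hanks', dosed at 6–8 hpf, sealed, reared at 26C and rinsed at 5 dpf. Blinded assessors scored uninflated swim bladder by stereomicroscopy at 6 dpf, relative to DMSO.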

**Q.** For `C=C(C)C(=O)OCCC(F)(F)C(F)(F)C(F)(F)C(F)(F)C(F)(F)C(F)(F)C(F)(F)C(F)(F)F`, which outcome is on record?
**A.** The outcome was “inactive”.

**Q.** For `O=C(O)C(F)(F)C(F)(F)C(F)(F)C(F)(F)C(F)(F)C(F)(F)C(F)(F)C(F)F`, which outcome is on record?
**A.** Its outcome is “inactive”.

**Q.** For `OCC(F)(OC(F)(F)C(F)(OC(F)(F)C(F)(F)C(F)(F)F)C(F)(F)F)C(F)(F)F` (stereo not drawn), which outcome is on record?
**A.** Its outcome is “inactive”.

**Q.** With `C=C(F)C(=O)OC(C(F)(F)F)C(F)(F)F` as the compound, how does the outcome read?
**A.** Its outcome is “inactive”.

**Q.** For `O=S(=O)(O)C(F)(F)C(F)(F)OC(F)(F)C(F)(F)F`, which outcome is on record?
**A.** The outcome was “inactive”.

**Q.** Which outcome does the source give for `O=C(O)C(F)(F)OC(F)(F)C(F)(F)OC(F)(F)C(F)(F)C(F)(F)C(F)(F)F` here?
**A.** The outcome was “inactive”.

Assay: CCTE_Padilla_ZF_Score.Position: CCTE's 144 Hour Post-fertilization zebrafish Assay Score for Position, Padilla Lab (AID 2284409)
In short: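 Wild-type zebrafish embryos (with chorions) exposed singly from 6–8 hpf in sealed wells of Hanks' solution at 26C, rinsed at 5 dpf. At 6 dpf, blinded assessors scored abnormal water-column position by brightfield stereomicroscopy, relative to DMSO.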

**Q.** For `C=C(C)C(=O)OCCC(F)(F)C(F)(F)C(F)(F)C(F)(F)C(F)(F)C(F)(F)C(F)(F)C(F)(F)F`, which outcome is on record?
**A.** The outcome was “inactive”.

**Q.** With `O=C(O)C(F)(F)C(F)(F)C(F)(F)C(F)(F)C(F)(F)C(F)(F)C(F)(F)C(F)F` as the compound, how does the outcome read?
**A.** Its outcome is “inactive”.

**Q.** With `OCC(F)(OC(F)(F)C(F)(OC(F)(F)C(F)(F)C(F)(F)F)C(F)(F)F)C(F)(F)F` (stereo not drawn) as the compound, how does the outcome read?
**A.** The outcome was “inactive”.

**Q.** With `C=C(F)C(=O)OC(C(F)(F)F)C(F)(F)F` as the compound, how does the outcome read?
**A.** The outcome was “inactive”.

**Q.** Which outcome does the source give for `O=S(=O)(O)C(F)(F)C(F)(F)OC(F)(F)C(F)(F)F` here?
**A.** The outcome was “inactive”.

**Q.** With `O=C(O)C(F)(F)OC(F)(F)C(F)(F)OC(F)(F)C(F)(F)C(F)(F)C(F)(F)F` as the compound, how does the outcome read?
**A.** Its outcome is “inactive”.
